Experiment [1] relates to Brachyury (BRA) Protein Expression, Deisenroth Lab, TBXT (gene 6862). In words: CCTE_Deisenroth_DEVTOX-GLR_legacy_Bra: (Legacy) CCTE's DevTox GLR-Endo Assay Evaluation of Brachyury (BRA) Protein Expression, Deisenroth Lab (AID 2284329). An outline of the steps:
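Readout: percent Bra+ cells by high-content fluorescence imaging, Bra+ meaning mean intensity 5x BMAD over pluripotent control median. RUES2-GLR cells dosed twice over 48 h differentiation; DMSO-control median subtracted before concentration-response fitting.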

Experiment [2] is described as follows: CCTE_Deisenroth_DEVTOX-GLR_legacy_CellCount: (Legacy) Viability Assessment in CCTE's DevTox GLR-Endo Assay, Deisenroth Lab (AID 2284331). The note with it: actives raise or lower the signal. An outline of the steps:
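Seed RUES2-GLR 24 h; differentiate 48 h, dosing at 0 and 24 h; fix, stain nuclei; image 5 fields/well; count nuclei. Conc. 1 nM - 200 uM, single technical replicate, n=4 experiments; bidirectional fit vs 0.2% DMSO.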

Experiment [3] concerns SRY-box transcription factor 17 (SOX17) Protein Expression, Deisenroth Lab, SOX17 (gene 64321). In words: CCTE_Deisenroth_DEVTOX-GLR_legacy_Sox17: (Legacy) CCTE's DevTox GLR-Endo Assay Evaluation of SRY-box transcription factor 17 (SOX17) Protein Expression, Deisenroth Lab (AID 2284341). To be noted: actives raise or lower the signal. An outline of the steps:
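Using the RUES2-GLR line, compounds are tested as 10-point series during 48-h defined-media differentiation. Sox17 reporter fluorescence per cell determines positivity; endpoint is percentage positive, analysed bidirectionally versus DMSO baseline.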

Experiment [4] deals with SRY-box transcription factor 2 (SOX2) Protein Expression, Deisenroth Lab, SOX2 (gene 6657). In words: CCTE_Deisenroth_DEVTOX-GLR_legacy_Sox2: (Legacy) CCTE's DevTox GLR-Endo Assay Evaluation of SRY-box transcription factor 2 (SOX2) Protein Expression, Deisenroth Lab (AID 2284346). An outline of the steps:
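Read-out: fraction of Sox2+ cells by high-content fluorescence imaging of fixed RUES2-GLR cells after 48 h differentiation with two 24 h-spaced exposures. Positivity cutoff 5x BMAD above endoderm control median; 0.2% DMSO median subtracted.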

Experiment [5] shares this test system. In words: CCTE_Deisenroth_DEVTOX-GLR_Endo_SOX2: CCTE's DevTox GLR-Endo Assay Evaluation of SRY-box transcription factor 2 (SOX2) Protein Expression, Deisenroth Lab (AID 2284412; active means hit-call score of the fitted dose curve at least 0.9, where 1 is the maximum). A digest of the protocol: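 Endpoint is percent SOX2-positive cells (SOX2+ count/total cells) minus 0.2% DMSO control, from high-content imaging of fixed, nuclear-stained RUES2-GLR cells. Dosing twice at 24 h intervals over 48 h differentiation, 1 nM–200 uM in 10 points.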

Experiment [6] concerns SRY-box transcription factor 17 (SOX17) Protein Expression, Deisenroth Lab, SOX17 (gene 64321). In words: CCTE_Deisenroth_DEVTOX-GLR_Endo_SOX17: CCTE's DevTox GLR-Endo Assay Evaluation of SRY-box transcription factor 17 (SOX17) Protein Expression, Deisenroth Lab (AID 2284413). A digest of the protocol:
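Human RUES2-GLR cells carrying an inducible fluorescent reporter are differentiated in defined media for 48 h and dosed twice, 24 h apart. After fixation and nuclear staining, imaging yields SOX17+ cell percentage relative to 0.2% DMSO-treated differentiated cells.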

Experiment [7] relates to Brachyury (BRA) Protein Expression, TBXT (gene 6862). In words: CCTE_Deisenroth_DEVTOX-GLR_Endo_BRA: CCTE's DevTox GLR-Endo Assay Evaluation of Brachyury (BRA) Protein Expression, Deisenroth Lab (AID 2284417). An outline of the steps:
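Percent BRA+ (mesoderm) RUES2-GLR cells after 48 h differentiation with two exposures, 1 nM - 200 uM; 0.2% DMSO control subtracted.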

Experiment [8] is described as follows: CCTE_Deisenroth_DEVTOX-GLR_Endo_CellCount: Viability Assessment in CCTE's DevTox GLR-Endo Assay, Deisenroth Lab (AID 2284420). An outline of the steps: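 Measured 48 h after dosing: fluorescent nuclei counted by imaging in human RUES2-GLR cells under defined differentiation media, tested at 1 nM - 200 uM. Values are percent cell-count change relative to 0.2% DMSO.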

For experiment [9], the target named is Cellular tumor antigen p53 (Homo sapiens) (UniProt P04637). In words: TOX21_p53_BLA_p2_ratio: Tox21 HCT-116 p53 Agonism Beta-lactamase Assay, Ratio, Phase 2 (AID 2283592; active means hit-call score of the fitted dose curve at least 0.9, where 1 is the maximum). An outline of the steps:
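DMSO-normalized, positive-direction endpoint derived from the 460 nm/530 nm FRET ratio in HCT116 p53 beta-lactamase reporter cells exposed 16 h at 37C and loaded with CCF4-AM for 2 h.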

The nature of experiment [10]: TOX21_p53_BLA_p3_viability: Viability Assessment in the Tox21 HCT-116 p53 Agonism Beta-lactamase Assay, Phase 3 (AID 2283593; active means hit-call score of the fitted dose curve at least 0.9, where 1 is the maximum;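 further: cells exposed to compound for 16 h before reading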). An outline of the steps:
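HCT116 cells, 4000/well, dosed 5 h after plating by pin transfer (217-fold dilution from DMSO stock) and incubated 16 h at 37C, 5% CO2. Viability read as ATP luminescence with CellTiter-Glo after 30 min at room temperature.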

Experiment [11] has as its target Cellular tumor antigen p53 (Homo sapiens) (UniProt P04637). In words: TOX21_p53_BLA_p3_ratio: Tox21 HCT-116 p53 Agonism Beta-lactamase Assay, Ratio, Phase 3 (AID 2283596; active means hit-call score of the fitted dose curve at least 0.9, where 1 is the maximum). A digest of the protocol: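 Cells were seeded at 4000/well, rested 5 h at 37C, then dosed with DMSO compound solutions (217-fold dilution) for 16 h. CCF4-AM substrate was loaded for 2 h at room temperature, and the 460/530 nm emission ratio was fitted for gain of signal versus DMSO.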

Experiment [12] shares this target. In words: TOX21_p53_BLA_p5_ratio: Tox21 HCT-116 p53 Agonism Beta-lactamase Assay, Ratio, Phase 5 (AID 2283599; active means hit-call score of the fitted dose curve at least 0.9, where 1 is the maximum). An outline of the steps: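 HCT-116 p53-bla cells (4000/well) plated 5 h, dosed with compound (217-fold DMSO dilution) for 16 h at 37 C; CCF4-AM substrate 2 h at room temperature. Activity is the 460/530 nm emission ratio (405 nm excitation), fitted in gain-of-signal direction versus DMSO.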

Each structure is given as a SMILES string. Records with an inconclusive call do not appear. The source made the active and inactive calls. How the source made its calls, unless noted: active means hit-call score of the fitted dose curve at least 0.9, where 1 is the maximum; inactive means score below 0.9. *1 amine or outer side, *2 acyl side, *3 side chain or, on linkers, in order; H or OH if unused. Where a SMILES comes first, the peptide text is derived from it. Bridges are numbered along the chain shown (N, C = ends). Roman numbers before positions name the chains, in order. [ ]: non-standard residue; d: D form. Actinocin(9to1) = Cc1c2oc3c(C)ccc(C(=O)[*:1])c3nc-2c(C(=O)[*:2])c(N)c1=O; NMeV = CN[C@H](C(=O)O)C(C)C; Sar = CNCC(=O)O

Cellular tumor antigen p53 (Homo sapiens), sequence (P04637 whole entry, looked up): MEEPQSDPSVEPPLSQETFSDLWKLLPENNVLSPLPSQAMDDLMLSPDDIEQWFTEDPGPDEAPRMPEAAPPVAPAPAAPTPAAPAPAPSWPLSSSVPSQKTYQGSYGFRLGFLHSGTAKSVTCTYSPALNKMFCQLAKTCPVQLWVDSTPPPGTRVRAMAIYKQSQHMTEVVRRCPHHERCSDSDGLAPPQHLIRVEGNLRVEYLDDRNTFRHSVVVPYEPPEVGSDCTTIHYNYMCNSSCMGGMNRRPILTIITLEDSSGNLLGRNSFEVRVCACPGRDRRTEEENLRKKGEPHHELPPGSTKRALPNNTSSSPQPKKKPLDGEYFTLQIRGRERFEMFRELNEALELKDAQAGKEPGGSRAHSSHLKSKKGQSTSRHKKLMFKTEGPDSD

Take `Cc1c2oc3c(C)ccc(C(=O)N[C@@H]4C(=O)N[C@H](C(C)C)C(=O)N5CCC[C@H]5C(=O)N(C)CC(=O)N(C)[C@@H](C(C)C)C(=O)O[C@@H]4C)c3nc-2c(C(=O)N[C@@H]2C(=O)N[C@H](C(C)C)C(=O)N3CCC[C@H]3C(=O)N(C)CC(=O)N(C)[C@@H](C(C)C)C(=O)O[C@@H]2C)c(N)c1=O` (I: T[dV]P[Sar][NMeV] / II: T[dV]P[Sar][NMeV]; ester I:1-I:C, II:1-II:C; linker I:N-II:N via Actinocin(9to1)): the AC50 (usually the concentration giving half of the maximal activity seen) in [1] is 1.54 nM (active); in experiment [2], 0.297 nM (active); in experiment [3] it was 0.544 nM (active); in [4], 2.31 nM (active); in experiment [5], 1.62 nM (active); in experiment [6], 0.0442 nM (active). The AC50 is 1.08 nM (active) in experiment [7] and 0.0148 nM (active) in experiment [8].

Regarding `CC(=O)CC(=O)Nc1ccc2[nH]c(=O)[nH]c2c1`, the outcome in [9], in experiment [10], in experiment [11] and in experiment [12] was inactive.

Values taken from PubChem BioAssay (EPA / NIEHS).
